Our source for the INHIBITION values is ChEMBL document CHEMBL4513216, “Probing the Open Global Health Chemical Diversity Library for Multistage-Active Starting Points for Next-Generation Antimalarials” (ACS Infect Dis, 2020).

In all, about 69,000 compounds went through this assay and about 8,600 (12%) showed an effect of 50% or more. The list comes from a sample in which strong results are over-represented; it also holds similar structures and randomly drawn compounds.

The test system of the experiment is Plasmodium berghei. The experiment can be described thus: Screen against P. berghei liver stage (PbLuc), transformed with Luciferase, at 10uM. The format is functional, HepG2. The settings on record: tested at 10 uM.
Turning to `O=C(c1ccco1)N1CCc2c(COCC3CC3)cncc2C1`, the INHIBITION is on record as -3.88%.
Regarding `COc1cc(C)sc1C(=O)NCCC(=O)N(C)Cc1ccccc1`, the INHIBITION was 66.3%.
For `Cc1ncccc1CNCC1COC2(CCCCC2)O1` (stereo unspecified), the INHIBITION came to 74.9%.
As to `CN(C)C(=O)CCCS(=O)(=O)Cc1cc(Cl)c2c(c1)OCO2`, the INHIBITION was determined as 30.6%.
Take `CCc1nccn1CC(=O)Nc1cccc(C(=O)N(C)C)c1`: the INHIBITION is 0.0996%.
In the case of `CC(C)c1nn(C)cc1CNCc1cccc(N(C)C)c1`, the INHIBITION was 12.4%.
With `CC(C)c1nc(CN(C)C(=O)c2ccc3c(c2)OCO3)cs1`, the INHIBITION came to -40.4%.
For the compound `CC(C)(C)C(=O)N1CCC(COCc2ccccc2)C1` (stereo unspecified), the INHIBITION was found to be 11.9%.
As to `CNC(=O)C1CNCCN1C(=O)c1ccc(C(F)(F)F)nc1C` (stereo unspecified), the INHIBITION is reported as -15.3%.
`O=C(NCCN1CCOCC1)c1scnc1Cl`: the INHIBITION was 23.7%.
Turning to `Cc1nnc(C(C)N2CCc3[nH]c4ccc(Cl)cc4c3C2)o1` (stereo unspecified), the INHIBITION is listed as 61.3%.
Consider `O=c1cc(N2CCNCC2)cnn1Cc1noc(C2CCCC2)n1`, for which the INHIBITION is 78.6%.
In the case of `CN1CCC2(CCN(Cc3nccs3)CC2)C1=O`, the INHIBITION was found to be 7.15%.
As to `Cc1ccccc1CN1CCC(c2nn(CCN)c3nccnc23)C1` (stereo unspecified), the INHIBITION is 43.6%.
In the case of `CN(C)Cc1nn(C)c2c1CCN(C(=O)c1cccnc1)C2`, the INHIBITION stood at 17.4%.
Turning to `Cc1cccc(C(=O)N2CCCN(Cc3cscn3)CC2)c1`, the INHIBITION was determined as -33.7%.
For `CN(Cc1ccsc1)C(=O)c1nc(N2CCCC2)ncc1Cl` the value was -0.232%; for `CN1CCN(c2nccc(-c3cncnc3C3CCCCC3)n2)CC1`, 23.4%.
In the case of `N#Cc1cccc(CN2C[C@H](OCC3CCOCC3)[C@H]3COC[C@H]32)c1`, the INHIBITION was found to be 19.5%.
Turning to `CCOc1ccc(Cl)c(C(=O)NCc2ccc(C(=O)NC)cc2)n1`, the INHIBITION was 14.7%.
As to `COc1ccc(OC2CCN(Cc3ccn(C)c(=O)c3)CC2)cc1`, the INHIBITION is reported as 45.7%.
The result for `CC(C(=O)N1CCCN(c2ncccc2C#N)CC1)n1cncn1` (stereo unspecified) reads 11.4%; that for `Cc1ccoc1C1=NNC(=CN2CCCC(Cn3cncn3)C2)O1` (stereo unspecified), 27.1%.
Consider `Cc1ccc(CN2CCCC3(CCCC(=O)N3)C2)s1` (stereo unspecified), for which the INHIBITION turned out to be 21.1%.
For `COCCN1CCC2(CC1)CC(CC(N)=O)c1ccc(F)cc12` (stereo unspecified), the INHIBITION is recorded as -8.85%.
Take `CC(C)c1ncc(CN2CCOC(C(=O)Nc3ccccc3)C2)cn1` (stereo unspecified): the INHIBITION was found to be 6.32%.
As for `NS(=O)(=O)CCNC(=O)C1(c2ccc(Br)cc2)CC1`, the INHIBITION is -8.19%.
Take `O=C(COCCOc1ccccc1)N1CCCC(n2ccnc2)C1` (stereo unspecified): the INHIBITION was 15.6%.
As for `CC(c1ccc(Cl)cc1)N1CCN(CCS(C)(=O)=O)CC1` (stereo unspecified), the INHIBITION came to 48.5%.
The result for `COCCNc1cccc(C2CCCN2)n1` (stereo unspecified) reads -31%.
For the compound `COCCCN(Cc1cnc(-c2ccccn2)nc1)C1CCN(C)CC1`, the INHIBITION is recorded as 23.9%.
In the case of `COc1cc(N2CC[C@H](O)[C@@H]2Cc2cccnc2)ncn1`, the INHIBITION is on record as 6.6%.
As for `O=C(Cc1cccs1)NC1CCN(c2cccc(F)c2)CC1`, the INHIBITION is 4.71%.
Take `CCC(=O)NC(C)c1ccccc1C` (stereo unspecified): the INHIBITION is recorded as 10.06%.
As to `Cc1c(CCC(=O)Nc2ccc(Br)cn2)cnn1C`, the INHIBITION stood at 15.2%.
As to `COCCn1c(=O)n(Cc2cccc(F)c2F)c2cc(C(=O)O)ccc21`, the INHIBITION is listed as 55%.
For `Cn1cc(CCC(=O)N2CCCN(c3ncccc3C#N)CC2)cn1`, the INHIBITION came to 37.4%.
On to `Cn1ccnc1C(O)c1ccccc1N1CCN(Cc2cccs2)CC1` (stereo unspecified), for which the INHIBITION stood at 15.605%.
On to `CN(C)S(=O)(=O)N1CCC(c2n[nH]cc2-c2ccnc(N)c2)C1` (stereo unspecified), for which the INHIBITION turned out to be -9.215%.
For `Cc1cc(-c2cnc(N3CCSCC3)nc2-c2ccc(C)s2)on1`, the INHIBITION was determined as 47.1%.
The result for `CCN1CCN(c2ccc(CNC(=O)c3ccc(Cl)o3)cn2)CC1` reads 57.2%; that for `CCCOC(=O)N1CCCC(c2nnc(CN3CCOCC3)n2C)C1` (stereo unspecified), 31.2%.
Turning to `O=C(NC1CC(F)(F)C1)[C@]12COC[C@H]1CN(Cc1ccccc1)C2`, the INHIBITION stood at 61.1%.
Regarding `CC(=O)N(CCc1ccccc1)CC(=O)NC1(C#N)CC1`, the INHIBITION is given as -3.39%.
The result for `O=C(O)[C@@H]1CCCN1c1nccc(Nc2ccccc2)n1` reads 0.618%.
For `Cc1cc(NCc2cccnc2)n2nc(C)cc2n1` the value was -10.4%; for `Cc1ncsc1C(=O)NCCNc1cnccn1`, 60%.
Consider `O=C(C1CCCC1)N1CCCC(c2cccc(-n3ccnc3)n2)C1` (stereo unspecified), for which the INHIBITION is listed as 63.4%.
On to `O=C(Cc1cccc(O)c1)N1CCCC(O)(CN2CCOCC2)CC1` (stereo unspecified), for which the INHIBITION amounted to 6.26%.
On to `Cc1nc(N2CCCC2)nc2c1CN(C(=O)N1CCOCC1)CC2`, for which the INHIBITION was 34.9%.
Take `CC(C)C(Sc1cccs1)C(=O)NCc1cccnc1` (stereo unspecified): the INHIBITION is given as 18.4%.
For the compound `Cc1cn2c(n1)CCC(NS(=O)(=O)c1sc(C)nc1C)C2` (stereo unspecified), the INHIBITION came out at 21.5%.
As to `CC(C)CC(=O)N1CC[C@H]2N(C)CC[C@@]2(C(=O)Nc2ccccc2)CC1`, the INHIBITION is reported as 42.5%.
In the case of `COc1ccc(-n2ncc(C(C)NC3CCOCC3)c2C)cc1` (stereo unspecified), the INHIBITION came to 23.7%.
Take `COc1ccc(CCNC(=O)C2CCC(Cn3cnnn3)CC2)cc1` (stereo unspecified): the INHIBITION worked out at 22.9%.
Turning to `O=C(NCCc1cccnc1)c1nc2c(s1)CCCN2C(=O)C1CC1`, the INHIBITION amounted to 35.8%.
Consider `CCOC(=O)C1CCN(C(=O)CN2CCCC2c2cc(C)no2)CC1` (stereo unspecified), for which the INHIBITION was -15.1%.
As for `O=C([C@H]1CN(Cc2cccnc2)C[C@H]2OCC[C@@H]12)N1CCCO1`, the INHIBITION was found to be 26.5%.
Take `Nc1cc(CCC2CN(Cc3cccc(C(=O)O)c3)CCO2)ccn1` (stereo unspecified): the INHIBITION stood at 45.6%.
Turning to `c1cc(C2CN(C3CCCC3)C2)n[nH]1`, the INHIBITION worked out at 7.4%.
`CC(C)N1CCC2(CC1)CC(CC(N)=O)c1ccc(F)cc12` (stereo unspecified): the INHIBITION is 58.7%.
The result for `c1cncc(CN2CCOC(c3ncn4c(C5CC5)cccc34)C2)c1` (stereo unspecified) reads 14.2%.
For `CC(Nc1cnn(C)c(=O)c1Cl)c1ccc(F)c(F)c1` (stereo unspecified), the INHIBITION is 68.9%.
`CCc1nccn1CCC(=O)N1CCCC1c1ccc(F)cc1` (stereo unspecified): the INHIBITION was 29.4%.
With `CCSc1ccccc1C(=O)NCC1CCN(Cc2ccsc2)CC1`, the INHIBITION is given as 13.6%.
In the case of `CNC(=O)C1Cn2ccnc2C2(CCN(Cc3nccs3)CC2)O1` (stereo unspecified), the INHIBITION is 55.5%.
The result for `COCc1noc(Cc2c(C)nn(C)c2C)n1` reads 28.5%; that for `CC(C)N1CC[C@@H]2OC[C@H](C(=O)Nc3cccnc3)C[C@@H]2C1`, -25.1%.
The result for `Cc1nc2[nH]cc(C(=O)N3CCCCC3c3ccc(F)cc3)c(=O)n2n1` (stereo unspecified) reads 57.1%; that for `O=C(NCc1ccccc1Cn1cncn1)C1CCCCC1`, 30.6%; that for `Cc1csc(CN2C[C@@H]3COC[C@]3(COCC(=O)N(C)C)C2)n1`, -2.35%.
For `Cc1nnc2n1CCN(C(=O)c1cc3cc(F)ccc3[nH]1)C2` the value was 14.1%; for `O[C@@H]1CN(Cc2cnccn2)C[C@H]1Oc1ccccc1`, -10.5%.
Take `Cc1nc(CNC(=O)Nc2cc(F)ccc2OC(F)F)no1`: the INHIBITION is given as 5.91%.
As for `CN(C)[C@H]1CCCCN(C(=O)c2cccc(N3CCS(=O)(=O)CC3)c2)C1`, the INHIBITION is 30.9%.
For `CS(=O)(=O)c1ccc(CNc2nccc(C(F)(F)F)n2)cc1` the value was -33.9%; for `O=C(Nc1ccc(I)cc1C(=O)NCCN1CCOCC1)c1ccco1`, 52.2%.
For `CC(C)N1CCCC(C(=O)N2CCN(c3nsc4ccccc34)CC2)C1` (stereo unspecified), the INHIBITION was 58.5%.
As for `CCNc1nnc(SCc2nnc(C(C)(C)C)o2)s1`, the INHIBITION came out at -7.93%.
Consider `CC(C)c1nn(C)c(Cl)c1CNCc1ccc2c(c1)OCCO2`, for which the INHIBITION is on record as 1.5%.
With `CC(C)(C)C(=O)N1CCCC1c1nccnc1Cl` (stereo unspecified), the INHIBITION worked out at -7.66%.
With `FC(F)(F)c1ccccc1CCC1CCCN(Cc2cscn2)C1` (stereo unspecified), the INHIBITION came out at 76.7%.
For `CC(=O)N(Cc1noc(C2CC2)n1)C1CCN(Cc2cccnc2)C1` (stereo unspecified) the value was 25.7%.
As to `Cc1nccc(C(=O)N2CCCC2c2c(C)nn(C)c2C)n1` (stereo unspecified), the INHIBITION is given as 7.08%.
With `O=c1[nH]c2c(-c3ccccn3)nsc2c(=O)n1CC1CC1`, the INHIBITION is listed as 7.3%.
For `O=C(c1ccc2[nH]nnc2c1)N1C[C@H](O)[C@]2(CCCO2)C1`, the INHIBITION is on record as 4.41%.
As for `Cc1ccccc1OCCN(C)C(=O)NC(C)c1nncn1C` (stereo unspecified), the INHIBITION is 35.9%.
In the case of `CC(NC(=O)NCCCN1CCCC1=O)c1nncn1C` (stereo unspecified), the INHIBITION is -7.31%.
The result for `Cc1ccc(C(=O)NCc2ccnc(N(C)C)c2)c(C)c1` reads -29.1%; that for `O=C(c1cc(C2CCCCN2CCO)n[nH]1)N1CCOCC1` (stereo unspecified), -0.902%.
As to `CC(C)C(NCc1ccc(Cn2cncn2)cc1)c1ccc(F)cn1` (stereo unspecified), the INHIBITION is given as 71.2%.
Take `Cc1ccsc1C(=O)N1CCc2ncc(CN3CCCC3)n2CC1`: the INHIBITION is reported as 8.6%.
As for `CCc1noc(C2CCCCN2C(=O)c2cc(C)oc2C)n1` (stereo unspecified), the INHIBITION is listed as 78.1%.
As to `Cc1n[nH]c(CN2CCN(CC3CC3)[C@@H]3CS(=O)(=O)C[C@@H]32)n1`, the INHIBITION is recorded as 55.9%.
For the compound `COc1ccc2c(c1OC)Cc1c-2nc(N)c(C#N)c1C1CCOC1` (stereo unspecified), the INHIBITION stood at 40.5%.
The result for `COc1ccccc1Oc1cncc(C2CCCN(CC(N)=O)C2)n1` (stereo unspecified) reads 20.8%.
Consider `CC(C)(N)C(=O)N1CCCC1c1cncc(Oc2ccccc2)n1` (stereo unspecified), for which the INHIBITION is listed as 26.3%.
As to `CCn1ncnc1CN1CCc2[nH]cnc2C1CCc1ccccc1` (stereo unspecified), the INHIBITION amounted to 1.94%.
The result for `CC(=O)N1CCCC2(CCN(C(=O)c3ccc(Cl)c(C(F)(F)F)c3)C2)C1` (stereo unspecified) reads 32.2%; that for `Cc1cc(-c2ccc(C(=O)O)cc2)nc(C2CCN(C(C)C)CC2)n1`, 2.71%; that for `CCn1cnnc1CCNC(=O)c1ccc(Br)cc1F`, 25.5%.
The result for `O=C(Nc1ccccc1-c1cccs1)N1CCOCC1` reads -11.6%.
Regarding `O=C1CCC2(CCCN(Cc3nnc(C4CC4)o3)C2)CN1CCO` (stereo unspecified), the INHIBITION is given as 34.4%.
As for `N#CCSCCCN1CCCN(C(=O)c2ccccc2)CC1`, the INHIBITION amounted to 50.1%.
Take `CCc1cnc(N)nc1NCCC(=O)NC1CCCCC1`: the INHIBITION came to 68.4%.
The result for `O=C(C1CCCOC1)N1CCN(CC(F)(F)F)c2ccccc21` (stereo unspecified) reads 11.3%.
